Source: PubChem BioAssay (EPA / NIEHS)
Records with an inconclusive call do not appear. Activity calls are given as the source filed them. The calls were made as follows, unless noted: active = hit-call score of the fitted dose curve at least 0.9, where 1 is the maximum; inconclusive = response in the unintended direction; inactive = score below 0.9.

What was measured:
[1] = ATG_TCF_b_cat_CIS: Attagene CIS-FACTORIAL HepG2 Assay for human T-Cell-Factor with beta-catenin (TCF/b-cat) (AID 2282965; active = hit-call score of the fitted dose curve at least 0.9, where 1 is the maximum; inactive = score below 0.9); details: HepG2 TCF/beta-catenin cis-reporter transcription, actives raise or lower the signal
Summary of the method: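 HepG2, transient MRTU transfection, cis-element-driven reporters (endogenous TFs). 24 h compound exposure. Readout: reporter mRNA by RT-PCR + 6-FAM primer extension, HpaI digest, capillary electrophoresis. Gain/loss fit vs DMSO baseline.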

[2] = ATG_TAL_CIS: Attagene CIS-FACTORIAL HepG2 Assay for human TAL Basal Promoter (AID 2282966; active = hit-call score of the fitted dose curve at least 0.9, where 1 is the maximum; inactive = score below 0.9;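 also: background control endpoint measuring basal TAL promoter reporter mRNA not a specific factor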); details: HepG2 Attagene cis-factorial TAL promoter reporter; actives raise or lower the signal
Summary of the method: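 In this cell-based multiplex, HepG2 liver cells bearing cis-promoter reporter constructs are dosed for 24 hours. Total RNA is reverse-transcribed and amplified, labelled fragments are sized by capillary electrophoresis, and signal changes are fitted bidirectionally versus DMSO.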

[3] = ATG_TGFb_CIS: Attagene CIS-FACTORIAL HepG2 Assay for human Transforming Growth Factor (TGF) (AID 2282967; active = hit-call score of the fitted dose curve at least 0.9, where 1 is the maximum; inactive = score below 0.9); details: HepG2 Attagene CIS TGFb reporter, mRNA transcription; actives raise or lower the signal
Summary of the method: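 Bidirectional fitting relative to DMSO gave the endpoint. Underlying data: reporter mRNA from HepG2 cells carrying transiently transfected cis-regulated reporter constructs, harvested 24 h after dosing and analyzed by RT-PCR and capillary electrophoresis.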

[4] = ATG_VDRE_CIS: Attagene CIS-FACTORIAL HepG2 Assay for human Vitamin D Receptor Element (VDRE) (AID 2282968; active = hit-call score of the fitted dose curve at least 0.9, where 1 is the maximum; inactive = score below 0.9); details: HepG2 VDRE cis-reporter transcription, actives raise or lower the signal
Summary of the method: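 Transiently transfected HepG2 cells carrying cis-regulated reporter transcription units were exposed for 24 h. Reporter mRNA was measured by RT-PCR with fluorescent labelling and capillary electrophoresis, and fitted in both directions against DMSO.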

[5] = target: X-box-binding protein 1 (Homo sapiens) (UniProt P17861); experiment: ATG_Xbp1_CIS: Attagene CIS-FACTORIAL HepG2 Assay for human X-box Binding Protein 1 (XBP1) (AID 2282972; active = hit-call score of the fitted dose curve at least 0.9, where 1 is the maximum; inactive = score below 0.9); details: HepG2 XBP1 cis-element reporter, Attagene multiplex; actives raise or lower the signal
Sequence of X-box-binding protein 1 (Homo sapiens) (P17861 whole entry, looked up, the tested form may be a part): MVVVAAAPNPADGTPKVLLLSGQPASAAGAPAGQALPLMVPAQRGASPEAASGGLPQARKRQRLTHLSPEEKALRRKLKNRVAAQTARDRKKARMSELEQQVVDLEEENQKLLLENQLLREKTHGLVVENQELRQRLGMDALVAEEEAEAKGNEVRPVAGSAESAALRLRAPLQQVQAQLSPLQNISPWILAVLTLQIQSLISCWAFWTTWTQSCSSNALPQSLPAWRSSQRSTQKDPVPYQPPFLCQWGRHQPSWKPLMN
Summary of the method: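 Fluorescence-labelled cDNA fragments from reporter transcripts, separated by capillary electrophoresis, give the signal. Source: HepG2 cells transfected with promoter-driven reporter units, harvested 24 h post-dose. DMSO served as reference for bidirectional curve fitting.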

[6] = ATG_M_19_TRANS: Attagene TRANS-FACTORIAL HepG2 Assay for M19 Transcription Factor (Internal Marker) (AID 2282974); details: HepG2 Attagene TRANS-FACTORIAL M19 internal marker reporter
Summary of the method: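 Reporter mRNA induction was measured in transfected HepG2 cells 24 h after dosing. Endpoint fitted upward relative to DMSO and serves as a background control within the multiplexed TRANS panel.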

[7] = target: Bile acid receptor (Homo sapiens) (UniProt Q96RI1); experiment: ATG_FXR_TRANS: Attagene TRANS-FACTORIAL HepG2 Assay for Farnesoid X Receptor (FXR) (AID 2282979); details: HepG2 Attagene TRANS FXR-GAL4 reporter transcription;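 also: hits raise reporter mRNA above DMSO so AC50 marks FXR activation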
Sequence of Bile acid receptor (Homo sapiens) (Q96RI1 whole entry, looked up, the tested form may be a part): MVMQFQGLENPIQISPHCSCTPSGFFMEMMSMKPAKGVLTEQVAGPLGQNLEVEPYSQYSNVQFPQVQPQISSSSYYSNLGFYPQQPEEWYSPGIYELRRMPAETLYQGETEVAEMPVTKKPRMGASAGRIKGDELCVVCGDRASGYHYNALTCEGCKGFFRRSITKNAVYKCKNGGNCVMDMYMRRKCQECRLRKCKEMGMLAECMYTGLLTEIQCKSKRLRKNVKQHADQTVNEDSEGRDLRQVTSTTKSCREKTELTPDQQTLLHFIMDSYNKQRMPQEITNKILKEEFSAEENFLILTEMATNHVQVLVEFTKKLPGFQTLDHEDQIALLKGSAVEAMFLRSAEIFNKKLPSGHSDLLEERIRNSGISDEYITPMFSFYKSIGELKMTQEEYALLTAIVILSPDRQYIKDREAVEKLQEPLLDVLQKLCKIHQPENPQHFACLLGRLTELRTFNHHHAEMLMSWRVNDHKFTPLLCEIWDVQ
Summary of the method: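 Read-out: fluorescent reporter transcripts quantified by capillary electrophoresis after RT-PCR of total RNA. Source cells were HepG2 transiently carrying chimeric NR-GAL4 plus GAL4-UAS reporter units, dosed 24 h. Activity fitted upward relative to DMSO baseline.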

[8] = target: Hepatocyte nuclear factor 4-alpha (Homo sapiens) (UniProt P41235); experiment: ATG_HNF4a_TRANS: Attagene TRANS-FACTORIAL HepG2 Assay for human Hepatocyte Nuclear Factor 4 alpha (HNF4a) (AID 2282982); details: HepG2 HNF4a transactivation reporter, mRNA readout
Summary of the method: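 HepG2 cells transiently transfected with HNF4a-Gal4 chimera and GAL4-UAS reporter units, dosed for 24 h. Reporter mRNA measured by RT-PCR, fluorescent primer extension and capillary electrophoresis; gain-of-signal fitted relative to DMSO.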

[9] = ATG_M_32_TRANS: Attagene TRANS-FACTORIAL HepG2 Assay for M32 Transcription Factor (Internal Marker) (AID 2282984); details: HepG2 Attagene TRANS M32 internal marker reporter
Summary of the method: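 HepG2 cells transiently transfected with GAL4-UAS reporter units, dosed for 24 hours. Reporter mRNA quantified by RT-PCR, 6-FAM labelling, HpaI digestion and capillary electrophoresis; internal-marker signal fitted upward relative to DMSO.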

[10] = target: Transcriptional activator Myb (Homo sapiens) (UniProt P10242); experiment: ATG_Myb_CIS: Attagene CIS-FACTORIAL HepG2 Assay for human Myeloblastosis (Myb) Proto-Oncogene Transcription Factor (AID 2282986; active = hit-call score of the fitted dose curve at least 0.9, where 1 is the maximum; inactive = score below 0.9); details: HepG2 Attagene CIS-FACTORIAL Myb reporter transcription; actives raise or lower the signal
Sequence of Transcriptional activator Myb (Homo sapiens) (P10242 whole entry, looked up): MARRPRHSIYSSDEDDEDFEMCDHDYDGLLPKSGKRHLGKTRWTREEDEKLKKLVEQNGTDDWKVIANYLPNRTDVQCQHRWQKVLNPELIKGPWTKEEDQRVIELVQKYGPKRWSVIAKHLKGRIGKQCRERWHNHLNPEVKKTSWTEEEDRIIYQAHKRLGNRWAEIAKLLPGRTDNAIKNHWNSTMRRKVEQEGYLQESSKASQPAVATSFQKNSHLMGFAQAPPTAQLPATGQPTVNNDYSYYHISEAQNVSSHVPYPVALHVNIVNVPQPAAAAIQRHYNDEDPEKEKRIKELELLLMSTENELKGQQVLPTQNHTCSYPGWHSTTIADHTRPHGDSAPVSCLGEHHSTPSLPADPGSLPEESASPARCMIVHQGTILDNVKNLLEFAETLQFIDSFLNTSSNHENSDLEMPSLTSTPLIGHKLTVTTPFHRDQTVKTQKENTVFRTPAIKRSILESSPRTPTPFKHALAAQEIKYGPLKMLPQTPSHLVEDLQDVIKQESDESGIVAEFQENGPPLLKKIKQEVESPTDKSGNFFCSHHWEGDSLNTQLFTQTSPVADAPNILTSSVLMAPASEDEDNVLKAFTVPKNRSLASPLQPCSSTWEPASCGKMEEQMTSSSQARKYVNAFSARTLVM
Summary of the method: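 Transiently transfected HepG2 cells, treated 24 h. Reporter mRNA quantified by RT-PCR/capillary electrophoresis; bidirectional fit relative to DMSO.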

[11] = target: Glucocorticoid receptor (Homo sapiens) (UniProt P04150); experiment: ATG_GR_TRANS: Attagene TRANS-FACTORIAL HepG2 Assay for human Glucocorticoid Receptor (GR) (AID 2282978); details: HepG2 Attagene TRANS GR reporter, mRNA transcription;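 also: activators score as hits since higher reporter transcript over DMSO is fitted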
Sequence of Glucocorticoid receptor (Homo sapiens) (P04150 whole entry, looked up, the tested form may be a part): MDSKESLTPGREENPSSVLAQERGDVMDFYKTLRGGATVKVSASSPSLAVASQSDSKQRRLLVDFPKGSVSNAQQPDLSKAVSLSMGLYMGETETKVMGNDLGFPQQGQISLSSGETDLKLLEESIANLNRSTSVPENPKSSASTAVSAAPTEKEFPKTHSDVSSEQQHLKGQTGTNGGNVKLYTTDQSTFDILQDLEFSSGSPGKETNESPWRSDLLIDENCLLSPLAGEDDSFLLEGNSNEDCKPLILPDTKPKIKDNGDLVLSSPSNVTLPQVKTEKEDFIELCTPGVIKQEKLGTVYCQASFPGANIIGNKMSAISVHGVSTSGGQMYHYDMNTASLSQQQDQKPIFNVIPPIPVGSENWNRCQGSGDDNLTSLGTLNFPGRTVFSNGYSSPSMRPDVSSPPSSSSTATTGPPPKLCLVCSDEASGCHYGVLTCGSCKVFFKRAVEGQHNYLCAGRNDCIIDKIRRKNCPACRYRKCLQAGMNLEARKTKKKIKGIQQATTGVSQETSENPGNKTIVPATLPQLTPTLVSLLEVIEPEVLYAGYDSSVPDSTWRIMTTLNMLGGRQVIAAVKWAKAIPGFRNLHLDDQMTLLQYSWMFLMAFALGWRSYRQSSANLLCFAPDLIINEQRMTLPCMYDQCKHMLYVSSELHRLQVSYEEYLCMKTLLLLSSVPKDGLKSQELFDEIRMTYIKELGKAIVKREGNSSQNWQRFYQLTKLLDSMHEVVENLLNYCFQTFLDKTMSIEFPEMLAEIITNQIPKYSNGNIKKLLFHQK
Summary of the method: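 Reporter transcript levels, detected by fluorescence after RT-PCR and capillary electrophoresis, served as the endpoint. HepG2 cells bearing transfected GAL4-UAS reporters responsive to NR-GAL4 chimeras were incubated with compound 24 h; DMSO defined baseline.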

[12] = target: Oxysterols receptor LXR-alpha (Homo sapiens) (UniProt Q13133); experiment: ATG_LXRa_TRANS: Attagene TRANS-FACTORIAL HepG2 Assay for human Liver X Receptor alpha (LXRa) (AID 2282980); details: HepG2 Attagene TRANS reporter, LXRa transactivation
Sequence of Oxysterols receptor LXR-alpha (Homo sapiens) (Q13133 whole entry, looked up, the tested form may be a part): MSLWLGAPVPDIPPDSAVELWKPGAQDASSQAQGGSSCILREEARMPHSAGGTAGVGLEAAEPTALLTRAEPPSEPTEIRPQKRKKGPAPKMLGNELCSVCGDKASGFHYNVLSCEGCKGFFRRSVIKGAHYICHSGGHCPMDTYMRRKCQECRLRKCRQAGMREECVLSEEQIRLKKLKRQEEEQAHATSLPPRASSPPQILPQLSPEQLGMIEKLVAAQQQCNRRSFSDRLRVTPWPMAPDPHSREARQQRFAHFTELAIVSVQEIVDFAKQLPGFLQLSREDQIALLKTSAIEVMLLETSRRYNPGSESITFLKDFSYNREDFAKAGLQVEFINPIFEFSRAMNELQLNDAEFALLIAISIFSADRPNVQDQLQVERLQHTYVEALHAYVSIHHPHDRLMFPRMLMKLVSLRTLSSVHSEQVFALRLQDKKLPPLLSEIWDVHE
Summary of the method: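 Read-out: reporter transcript levels by RT-PCR plus capillary electrophoresis, fluorescence intensity. Transiently transfected HepG2, exogenous NR-GAL4 chimera, GAL4-UAS reporters; 24 h compound exposure. Activity = increase over DMSO negative control.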

[13] = target: Oxysterols receptor LXR-beta (Homo sapiens) (UniProt P55055); experiment: ATG_LXRb_TRANS: Attagene TRANS-FACTORIAL HepG2 Assay for human Liver X Receptor beta (LXRb) (AID 2282981); details: HepG2 Attagene TRANS GAL4-LXRb reporter, mRNA
Summary of the method: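 HepG2 cells transiently transfected with GAL4-UAS reporter units for chimeric NR-Gal4 proteins, dosed for 24 h. Reporter transcripts measured by RT-PCR and capillary electrophoresis; gain-of-signal fitting relative to DMSO.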

[14] = target: Nuclear receptor subfamily 4 group A member 2 (Homo sapiens) (UniProt P43354); experiment: ATG_NURR1_TRANS: Attagene TRANS-FACTORIAL HepG2 Assay for human Nuclear Receptor Related Protein 1 (NURR1) (AID 2282985); details: HepG2 Attagene TRANS reporter, mRNA readout
Sequence of Nuclear receptor subfamily 4 group A member 2 (Homo sapiens) (P43354 whole entry, looked up, the tested form may be a part): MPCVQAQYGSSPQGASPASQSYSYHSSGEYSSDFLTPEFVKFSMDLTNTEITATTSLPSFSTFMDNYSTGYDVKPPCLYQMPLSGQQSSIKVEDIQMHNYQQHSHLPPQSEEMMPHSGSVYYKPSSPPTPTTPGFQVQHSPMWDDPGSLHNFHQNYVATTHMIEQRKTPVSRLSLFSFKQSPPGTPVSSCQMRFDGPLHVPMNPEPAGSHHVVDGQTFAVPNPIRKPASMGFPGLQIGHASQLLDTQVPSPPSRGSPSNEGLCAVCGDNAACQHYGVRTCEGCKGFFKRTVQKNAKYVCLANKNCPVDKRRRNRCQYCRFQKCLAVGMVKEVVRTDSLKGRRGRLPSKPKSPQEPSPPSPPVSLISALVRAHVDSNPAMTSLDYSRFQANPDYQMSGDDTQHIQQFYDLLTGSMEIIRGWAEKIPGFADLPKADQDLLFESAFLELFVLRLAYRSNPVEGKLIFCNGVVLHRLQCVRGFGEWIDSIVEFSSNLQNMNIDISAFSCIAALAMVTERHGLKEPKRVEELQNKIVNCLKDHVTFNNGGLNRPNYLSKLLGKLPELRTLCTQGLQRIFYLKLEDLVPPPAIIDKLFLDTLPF
Summary of the method: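 HepG2 cells transiently transfected with NURR1-Gal4 chimera and GAL4-UAS reporter units; after 24 hr compound exposure, reporter mRNA quantified by RT-PCR and capillary electrophoresis; gain of signal fitted against DMSO.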

[15] = ATG_M_06_TRANS: Attagene TRANS-FACTORIAL HepG2 Assay for M06 Transcription Factor (Internal Marker) (AID 2282983); details: HepG2 Attagene TRANS M06 internal marker reporter
Summary of the method: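 After a 24 h chemical treatment of transfected HepG2, RNA underwent DNase I treatment, reverse transcription and reporter-specific PCR; labelled, HpaI-digested products were sized by capillary electrophoresis. Signal increase relative to DMSO defined activity.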

[16] = target: Nuclear receptor subfamily 1 group I member 3 (Homo sapiens) (UniProt Q14994); experiment: ATG_CAR_TRANS: Attagene TRANS-FACTORIAL HepG2 Assay for human Constitutive Androstane Receptor (CAR) (AID 2282969); details: HepG2 Attagene TRANS-FACTORIAL CAR reporter;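 also: activators raise reporter mRNA above DMSO so AC50 marks induction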
Sequence of Nuclear receptor subfamily 1 group I member 3 (Homo sapiens) (Q14994 whole entry, looked up, the tested form may be a part): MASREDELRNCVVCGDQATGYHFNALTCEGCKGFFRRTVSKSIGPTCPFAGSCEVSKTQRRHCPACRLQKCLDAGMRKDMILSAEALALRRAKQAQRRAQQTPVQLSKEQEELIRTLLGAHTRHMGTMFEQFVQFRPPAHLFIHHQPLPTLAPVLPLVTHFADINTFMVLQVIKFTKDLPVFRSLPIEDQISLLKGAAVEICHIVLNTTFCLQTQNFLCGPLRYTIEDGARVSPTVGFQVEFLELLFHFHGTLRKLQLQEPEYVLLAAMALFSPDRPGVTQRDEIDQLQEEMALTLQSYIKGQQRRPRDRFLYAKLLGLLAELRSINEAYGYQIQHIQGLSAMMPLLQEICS
Summary of the method: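 HepG2 cells transiently transfected with GAL4-UAS reporter units; TRANS format reads activity of exogenous chimeric NR-Gal4 protein. After 24 h dosing, reporter mRNA quantified by RT-PCR, 6-FAM labelling and capillary electrophoresis; gain of signal fitted against DMSO.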

[17] = target: Estrogen receptor (Homo sapiens) (UniProt P03372); experiment: ATG_ERa_TRANS: Attagene TRANS-FACTORIAL HepG2 Assay for human Estrogen Receptor alpha (ERa) (AID 2282970); details: HepG2 Attagene TRANS ERa GAL4 reporter, mRNA
Sequence of Estrogen receptor (Homo sapiens) (P03372 whole entry, looked up, the tested form may be a part): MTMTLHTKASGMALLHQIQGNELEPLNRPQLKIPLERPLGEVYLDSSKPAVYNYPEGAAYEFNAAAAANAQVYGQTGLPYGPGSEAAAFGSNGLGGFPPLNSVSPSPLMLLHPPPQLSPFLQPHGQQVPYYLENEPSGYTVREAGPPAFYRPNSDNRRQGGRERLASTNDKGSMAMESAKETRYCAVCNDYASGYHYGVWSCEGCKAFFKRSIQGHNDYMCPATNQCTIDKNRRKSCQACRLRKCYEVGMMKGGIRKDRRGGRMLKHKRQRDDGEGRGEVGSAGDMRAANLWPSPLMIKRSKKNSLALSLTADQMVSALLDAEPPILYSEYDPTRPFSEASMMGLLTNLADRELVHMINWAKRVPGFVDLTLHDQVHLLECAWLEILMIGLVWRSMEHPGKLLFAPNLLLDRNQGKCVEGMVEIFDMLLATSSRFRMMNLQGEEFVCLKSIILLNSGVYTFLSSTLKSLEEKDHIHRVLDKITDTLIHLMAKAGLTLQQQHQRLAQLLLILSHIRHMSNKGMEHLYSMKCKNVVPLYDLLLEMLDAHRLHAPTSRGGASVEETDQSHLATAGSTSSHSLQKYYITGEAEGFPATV
Summary of the method: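 After 24 h of compound treatment, RNA from HepG2 cells bearing transfected GAL4-UAS reporter constructs is converted to cDNA, amplified and fluorescently labelled. Capillary electrophoresis resolves the ERa-linked reporter; DMSO serves as negative control.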

[18] = target: Steroid hormone receptor ERR1 (Homo sapiens) (UniProt P11474); experiment: ATG_ERRa_TRANS: Attagene TRANS-FACTORIAL HepG2 Assay for human Estrogen-Related Receptor alpha (ERRa) (AID 2282971); details: HepG2 Attagene TRANS reporter, ERRa transactivation
Sequence of Steroid hormone receptor ERR1 (Homo sapiens) (P11474 whole entry, looked up, the tested form may be a part): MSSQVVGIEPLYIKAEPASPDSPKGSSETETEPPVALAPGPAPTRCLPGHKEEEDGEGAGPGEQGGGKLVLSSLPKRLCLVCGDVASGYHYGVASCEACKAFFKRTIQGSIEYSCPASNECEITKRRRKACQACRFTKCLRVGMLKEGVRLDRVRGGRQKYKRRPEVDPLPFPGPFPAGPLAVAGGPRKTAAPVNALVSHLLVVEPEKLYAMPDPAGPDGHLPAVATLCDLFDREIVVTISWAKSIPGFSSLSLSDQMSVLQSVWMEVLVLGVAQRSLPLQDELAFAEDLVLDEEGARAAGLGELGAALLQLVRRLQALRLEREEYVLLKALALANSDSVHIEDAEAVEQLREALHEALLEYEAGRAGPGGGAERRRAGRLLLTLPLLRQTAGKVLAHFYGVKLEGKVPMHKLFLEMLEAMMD
Summary of the method: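 Transfected HepG2, 24 h dosing, ERRa-Gal4 chimera driving GAL4-UAS reporter. Readout: reporter mRNA via RT-PCR plus capillary electrophoresis (fluorescence). Positive direction vs DMSO control.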

[19] = ATG_GAL4_TRANS: Attagene TRANS-FACTORIAL HepG2 Assay for GAL4 (Internal Marker) (AID 2282976); details: HepG2 Attagene TRANS GAL4 internal marker reporter
Summary of the method: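 RT-PCR/capillary electrophoresis readout of reporter mRNA. HepG2, transient MRTU transfection (GAL4-UAS reporters), 24 h compound exposure. Background-control endpoint, positive direction vs DMSO baseline.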

[20] = target: Estrogen-related receptor gamma (Homo sapiens) (UniProt P62508); experiment: ATG_ERRg_TRANS: Attagene TRANS-FACTORIAL HepG2 Assay for human Estrogen-Related Receptor gamma (ERRg) (AID 2282977); details: HepG2 Attagene TRANS reporter, ERRg transactivation;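 also: hits increase reporter signal over DMSO so potencies reflect activators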
Summary of the method: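 Transfect HepG2 with multiple GAL4-UAS reporter transcription units; dose chemicals 24 h; isolate RNA, reverse-transcribe with oligo(dT), PCR-amplify, label with 6-FAM, digest with HpaI; size fragments by capillary electrophoresis. DMSO serves as negative control.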

Measured: AC50

Cc1ccccc1CCO
inactive: [1] | [2] | [3] | [4] | [5] | [6] | [7] | [8] | [9] | [10]

C/C=C/C=C/CCCCCCCO
active: [4] 22.7 µM | [9] 100 µM
not listed: [15] | [16] | [17] | [18] | [19] | [20]
inactive: all other assays above

CCCCCCCCCCCCCc1ccccc1
inactive: [1] | [2] | [3] | [4] | [5] | [7] | [13] | [8] | [15] | [9] | [10]

Cc1c[nH]c(=O)[nH]c1=O
inactive: [1] | [2] | [3] | [4] | [5] | [11] | [7] | [13] | [8] | [15]

O=C1c2ccccc2C(=O)c2cc(S(=O)(=O)O)ccc21
inactive: [1] | [2] | [3] | [4] | [5] | [6] | [11] | [12] | [13] | [9]

CC(C)CCOCc1ccccc1
not listed: [4] | [6] | [7] | [8] | [10] | [11] | [20]
inactive: all other assays above

CC1(C)C(=O)N(CO)C(=O)N1CO
not listed: [6] | [11] | [14] | [16] | [17] | [18] | [20]
inactive: all other assays above

CC1C(C)(C)C2=C(C(=O)CCC2)C1(C)C (stereo not drawn)
active: [17] 11.5 µM
not listed: [4] | [5] | [7] | [8] | [15] | [19]
inactive: all other assays above

CCC(C)c1ccccc1 (stereo not drawn)
not listed: [9] | [14] | [16] | [17] | [18] | [20]
inactive: all other assays above

C=CCCCCCCCCC=O
not listed: [4] | [6] | [7] | [11] | [13]
inactive: all other assays above

CCCCOCCOC(=O)COc1ccc(Cl)cc1Cl
not listed: [7] | [12] | [13] | [16] | [17] | [18] | [20]
inactive: all other assays above

CC(C)(CO)C(O)C(=O)NCCCO (stereo not drawn)
not listed: [6] | [9] | [11] | [13] | [16] | [17] | [18] | [19]
inactive: all other assays above

CCCCOC(=O)C(C)CC (stereo not drawn)
inactive: [1] | [2] | [3] | [4] | [15] | [10]

CC1CC(=O)CC(C)(C)C1 (stereo not drawn)
inactive: [1] | [2] | [3] | [4] | [5] | [11] | [12] | [13] | [15] | [10]

CC12CCC(CC1)C(C)(C)O2
not listed: [6] | [9] | [12] | [13] | [16] | [17] | [18] | [20]
inactive: all other assays above

COC(=O)c1ccc(C(=O)OC)c(C(=O)OC)c1
not listed: [4] | [7] | [11] | [19]
inactive: all other assays above

N#CC1(N)CCCCC1
not listed: [7] | [10] | [15] | [16] | [17] | [18] | [19] | [20]
inactive: all other assays above

Nc1ncnc2nc[nH]c12
inactive: [1] | [2] | [3] | [4] | [6] | [19] | [11] | [7] | [8] | [10]

Cc1c(C(=O)c2c[nH]n(C)c2=O)ccc(S(C)(=O)=O)c1C1=NOCC1
not listed: [7] | [12] | [14] | [16] | [17] | [18] | [19] | [20]
inactive: all other assays above

CC(=O)OC(C)c1ccccc1 (stereo not drawn)
not listed: [6] | [7] | [12] | [16] | [17] | [18] | [20]
inactive: all other assays above

CC(=O)OC1CCCCC1
not listed: [5] | [6] | [12] | [13] | [14] | [16] | [17]
inactive: all other assays above
